MITF TRPM1 HTS – activators of MITF-driven TRPM1 promoter reporter, primary screen, cell-based, SK-MEL-5, luciferase, single point; hit rate 0.75% among 300,000; activation, % at 12.5 µM; SK-MEL-5 TRPM1-promoter luciferase, 24 h; % of positive control, neutral wells = 0;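 active = mean activation of at least 80% with every replicate also reaching 80%; inconclusive = mean reaches 80% but some replicate falls short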;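 note: 0% = neutral control wells and 100% = parthenolide positive control wells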
Wnt act – Wnt/beta-catenin pathway activators, primary screen, cell-based, plate reader, single point; Wnt/beta-catenin reporter cell assay, activator; activation, % at 9.35 µM; hit rate 1.2% among 300,000; AID 743398, 2014; in the data active = activation above about 30%, passing the limit was not always enough; inconclusive = no clear call, values can overlap the other calls;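 note: 0% = neutral control wells and 100% = positive control wells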
Glyco luc inh – increase of ERlucT glycosylation luciferase signal, primary screen, N-linked glycosylation inhibitor project, D54 ERlucT cells, luminescence, set 2. D54 ERlucT glycosylation luciferase reporter, 24 h; percent of 100 nM tunicamycin response. reporter increase, % at 12.5 µM. hit rate 0.23% among 360,000. AID 588692, 2011;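 active = mean luciferase reporter signal, scaled so untreated is 0 and the glycosylation-blocking control 100, at or above a set limit in every replicate; inconclusive = mean reaches the limit but not every replicate does; inactive = mean below the limit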;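 note: luciferase carries N-glycosylation sites so blocking glycosylation raises the light; 0% = median of neutral control wells and 100% = median of 100 nM tunicamycin wells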
PvdQ inh – P. aeruginosa PvdQ acylase inhibitors, primary screen, biochemical, fluorescence, plate reader and imaging, single point; purified PvdQ acylase; PvdQ acylase [Pseudomonas aeruginosa LESB58]; hit rate 0.063% among 340,000; inhibition, % at 10 µM; AID 488965, 2010; in the data active = inhibition above about 30%, passing the limit was not always enough; inconclusive = no clear call, values can overlap the other calls;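 note: 0% = vehicle neutral wells and 100% = reference inhibitor wells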
Vif imaging – HIV Vif self-association inhibitors, primary screen, imaging, HEK293T, single point; HEK293T cells, Vif self-association by quenched fluorescence, 24 h; AID 602346, 2012; inhibition, % at 7.49 µM; hit rate 0.35% among 340,000; in the data active = inhibition above about 50%, passing the limit was not always enough; inconclusive = no clear call, values can overlap the other calls; inactive = below about 31%
esBAF inh – Bmi1 luciferase reporter increase in mESCs, primary screen, esBAF inhibitor project, mouse ES cells, Bmi1 luciferase knock-in, single point | 24 h; 100% = twice the neutral-well signal | reporter increase, % at 12.5 µM | hit rate 2% among 350,000 | AID 602393, 2012; in the data active = activation above about 40%; inconclusive = no clear call, values can overlap the other calls;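 note: 0% = median of the plate's neutral control wells and 100% = double that signal; a rise in the Bmi1 reporter signal indicates esBAF inhibition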
* hit, by the source's call; i = inactive; u = inconclusive; x = no result given. In the library only some 2.9% were active in any assay of this set; here they are far more common.

SMILES	MITF TRPM1 HTS	Wnt act	Glyco luc inh	PvdQ inh	Vif imaging	esBAF inh
COc1cccc(C(=O)Nc2cccc(SC)c2)c1	80*	5	-7	-5	3	60*
CO[C@H]1CN(C)C(=O)c2cc(NS(=O)(=O)c3ccccc3F)ccc2OC[C@H](C)NC[C@H]1C	x	x	x	x	x	0
Cc1cc(C=C(C#N)C#N)c(C)n1-c1ccccc1	44	x	-1	-8	-7	46*
COc1ccccc1OCCNC(=O)CNC(=O)c1ccc2c(c1)OCO2	-1	0	1	7	-8	-2
C[C@H]1CN([C@@H](C)CO)C(=O)c2cc(NC(=O)NC3CCCCC3)ccc2O[C@@H]1CN(C)CC1CCCCC1	x	x	x	x	x	-2
COc1ccc(C(=O)Nc2ccc3c4c(cccc24)CC3)cc1	87*	15	-1	-13	-14	x
Cc1ccc(NC(=O)CCC(=O)c2cccs2)c(Br)c1	86*	23	-2	-13	-7	x
CO[C@@H]1CN(C)C(=O)c2cc(NC(=O)C3CC3)ccc2OC[C@H](C)N(Cc2cccnc2)C[C@H]1C	x	x	x	x	x	0
Oc1ccc(Cl)cc1CNc1ccc(Br)cn1	74	x	-2	-5	-3	75*
Cc1cccc(OCc2nc3ccccc3n2C)c1	x	12	1	-11	6	64*
COc1ccc(-c2nnc(NC(=O)C(C)C)s2)c(OC)c1	46	34*	1	-7	-10	42*
C[C@@H]1CN([C@@H](C)CO)C(=O)c2cc(NS(=O)(=O)c3ccc(Cl)cc3)ccc2O[C@H]1CN(C)C	x	x	x	x	x	6
Oc1c(C(Nc2ccccn2)c2ccccn2)ccc2cccnc12 (stereo not given)	-70	76*	-9	-1	28	x
COc1cc(C(=O)O/N=C(\N)c2cccc([N+](=O)[O-])c2)cc(OC)c1OC	12	-1	7	-12	-2	-2
CO[C@@H]1CN(C)C(=O)c2ccc(NS(C)(=O)=O)cc2OC[C@@H](C)N(C(=O)NC(C)C)C[C@H]1C	x	x	x	x	x	1
COc1cccc(/C=C/c2ccccn2)c1O	67	42*	-9	0	-1	x
CCCNC(=O)C[C@H]1CC[C@H]2[C@@H](COC[C@@H](O)CN2C(=O)c2ccccn2)O1	x	x	x	x	x	-4
C=CCn1cccc(C(=O)Nc2ccc(N(C)C)cc2)c1=O	x	19	1	-12	-10	u
O=C(NC(=S)Nc1nc(-c2ccc(Br)cc2)cs1)c1ccco1	2	1	0	-10	-3	x
Cc1ccccc1Nc1nc(N)nc(COC(=O)c2ccccc2)n1	83*	x	5	-1	2	x
CSc1ccc(/C=N/NC(=O)c2ccccc2Cl)cc1	44	8	u	20	31	79*
O=C(/C=C/c1ccco1)Nc1cccc(C(=O)Nc2ccccc2C(=O)O)c1	3	4	0	-4	1	-4
COCC(=O)N(C)C[C@@H]1Oc2ncc(C3=CCCC3)cc2C(=O)N([C@H](C)CO)C[C@H]1C	x	x	x	x	x	0
O=[N+]([O-])c1cccc(-c2cnc3ccccc3n2)c1	41	0	2	-8	13	52*
Cc1cc(C(=O)Nc2cccnc2)cs1	12	x	1	-14	11	2
SMILES	MITF TRPM1 HTS	Wnt act	Glyco luc inh	PvdQ inh	Vif imaging	esBAF inh
O=C(O)CCCC(=O)Nc1ccc(OCc2nc3ccccc3s2)cc1	0	51*	-1	14	15	31
CCOc1ccc(N=C2NC(=O)S/C2=C\c2ccc(N(C)C)cc2)cc1	x	x	-2	-2	148*	50*
Cc1ccc(C(=O)CSc2nnc3n2CCCCC3)s1	46	22	-2	-6	5	65*
COc1ccc(NC(=O)N(C)C[C@H]2OCc3ccccc3-c3ccccc3C(=O)N([C@@H](C)CO)C[C@@H]2C)c(OC)c1	x	x	x	x	x	4
Cc1noc(C)c1NC(=O)Nc1ccc2c(c1)C(=O)N([C@H](C)CO)C[C@@H](C)[C@H](CN(C)S(=O)(=O)c1ccccc1)OCCCC[C@H](C)O2	x	x	x	x	x	-2
CCCc1cn(CC[C@H]2CC[C@@H](NC(=O)C3CCCC3)[C@@H](CO)O2)nn1	x	x	x	x	x	-2
C=CCNc1oc(-c2cccc3ccccc23)nc1C#N	28	x	1	-26	x	24
CCC(=O)Nc1ccc2c(c1)C(=O)N(C)C[C@@H](OC)[C@H](C)CN(C(=O)c1ccc(F)cc1)[C@@H](C)CO2	x	x	x	x	x	-5

Screening results deposited in PubChem BioAssay by Broad Institute.
